Our source for the Inhibition values is ChEMBL document CHEMBL1157539, “Thousands of chemical starting points for antimalarial lead identification” (Nature, 2010).

As usually defined, the Inhibition is how much of the control response was suppressed. High values mean a response far below the control, low ones a response near the control.

The test deals with HepG2. Nature of the test: GSK_TCMDC: Percent inhibition of human HepG2 cell line. Test compounds present at 10uM. The test is classed as functional.
Turning to `Cc1cc(Nc2nc(Nc3cccc(Cl)c3)nc3ccccc23)n[nH]1`, the Inhibition was determined as 9%.

For the compound `CCC(O)c1ccc(Br)cc1NC(=O)c1cccc(Cl)c1` (centres undefined), the Inhibition stood at 0%.

Compound `COc1ccc(OC(C)CNC(=O)c2cc([N+](=O)[O-])ccc2-c2ccc(OC)cc2)cc1` (centres undefined) returned an Inhibition of 18%.

The compound `CCCNC(=O)c1cncc(-c2ccc(CNCCCc3ccccc3)cc2)c1.O=C(O)C(F)(F)F` registered an Inhibition of 0%.

Take `CCCCCn1c(Sc2ccc(C#N)c([N+](=O)[O-])c2)nnc1-c1ccccc1`: the Inhibition worked out at 22%.

In turn, `Cc1ccc(F)cc1S(=O)(=O)Nc1ccc(CCN2CCC(N3CCCCC3)CC2)cc1` displayed an Inhibition of 25%.

Regarding `CS(=O)(=O)c1ccc(CCNCc2ccc(-c3ccc(CN(C(=O)C4CCCC4)C4CCN(Cc5ccccc5)CC4)cc3)nc2)cc1.O=C(O)C(F)(F)F`, the Inhibition is on record as 24%.

`O=C(c1cc(OC(F)(F)F)ccc1O)N1CCN(c2ccccc2)CC1` showed an Inhibition of 0%.

For `Cl.O=C(/C=C/c1ccc(F)cc1)NC1CCC(CCN2CCCN(c3ccc(C(F)(F)F)cn3)CC2)CC1` (centres undefined), the Inhibition is given as 29%.

As for `CCCNCc1ccc(-c2ccc(CN(CCOC)C(=O)[C@H]3CCCO3)cc2)nc1.O=C(O)C(F)(F)F`, the Inhibition turned out to be 1%.

For the compound `CCCc1cc(Cc2cnc(N)nc2N)cc2c1OC(C)C2C.Cl` (centres undefined), the Inhibition worked out at 32%.

For `O=C(/C=C/c1ccc(Cl)c(Cl)c1)NCCCCCN1CCC(C(=O)Nc2ccc(Cl)cc2)CC1`, the Inhibition is on record as 42%.

In turn, `NC1=NC(c2ccccc2)(c2ccccc2)C(=O)N1CCOc1ccccc1` yielded an Inhibition of 42%.

Take `CCN(CC)CCN(Cc1ccc(-c2ccc(C(F)(F)F)cc2)cc1)C(=O)Cn1c(CCc2cccc(F)c2F)nc(=O)c2ccc(C(F)(F)F)cc21.O=C(O)C(O)C(O)C(=O)O`: the Inhibition stood at 19%.
